# Measured values published in the supplement of paper PMC9262897, “Low-cost anti-mycobacterial drug discovery using engineered E. coli” (Nature Communications, 2022).
# Where a name gives a salt, the structure may show the parent alone. ± gives the standard deviation of the averaged measurements.
# Key:
# Assay in all cases: growth (OD600 after 10 h); higher = more growth (less inhibition)
# [1] = tested on: E. coli TESEC Alr+ wild-type control; conditions: compound 0.1 mM; raw OD600 reference: median of DMSO wells 0.241, cell-free background 0.041
# Experimental: (§1)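 TESEC Mtb Alr E. coli, or the Alr+ wild-type control, in 384-well plates with Prestwick library compounds at 0.1 mM and 1% DMSO, across arabinose induction levels of 1E3 to 1E7 nM. Growth is read as OD600 after 10 h at 37 °C in triplicate biological replicates.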
# E. coli TESEC Mtb Alr [2] = conditions: compound 0.1 mM
# Experimental: as §1
# E. coli TESEC Mtb Asd = conditions: compound 0.1 mM
# Experimental: (§2)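 TESEC E. coli strains in which the native enzyme is deleted and replaced by arabinose-inducible Mtb Asd, DapB, CysH or TrpD, each grown in its selective medium. Strains were screened against the Prestwick library at 0.1 mM and 1% DMSO in 384-well format at low and high arabinose induction. Growth is read as OD600 after 10 h in triplicate.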
# [3] = tested on: E. coli TESEC Alr+ wild-type control; conditions: compound 0.1 mM; raw OD600 reference: median of DMSO wells 0.49, cell-free background 0.052
# Experimental: (§3)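 TESEC Mtb Alr E. coli (ΔaraC ΔtolC ΔentC Δalr ΔdadX, arabinose-inducible Mtb Alr) or the Alr+ wild-type control strain, grown in defined M9-fructose medium without D-alanine in 96-well plates with Prestwick library compounds at 0.1 mM and 1% DMSO. Low Alr induction is 0.1 µM arabinose and high induction is 10 mM arabinose.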
# E. coli TESEC Mtb Alr [4] = conditions: compound 0.1 mM; remark: listed apart in the source
# Experimental: as §3
# E. coli TESEC Mtb DapB = conditions: compound 0.1 mM
# Experimental: as §2
# [5] = arabinose 1000 nM, raw OD600 reference: median of DMSO wells 0.294, cell-free background 0.041
# [6] = arabinose 10000 nM, raw OD600 reference: median of DMSO wells 0.264, cell-free background 0.041
# [7] = arabinose 100000 nM, raw OD600 reference: median of DMSO wells 0.201, cell-free background 0.041
# [8] = arabinose 1000000 nM, raw OD600 reference: median of DMSO wells 0.193, cell-free background 0.041
# [9] = arabinose 10000000 nM, raw OD600 reference: median of DMSO wells 0.146, cell-free background 0.041
# [10] = arabinose induction (level): High, raw OD600 reference: median of DMSO wells 0.331, cell-free background 0.041
# [11] = arabinose induction (level): Low, raw OD600 reference: median of DMSO wells 0.417, cell-free background 0.041
# [12] = arabinose 100 nM, raw OD600 reference: median of DMSO wells 0.413, cell-free background 0.052
# [13] = arabinose 10000000 nM, raw OD600 reference: median of DMSO wells […], cell-free background 0.052
# [14] = arabinose induction (level): High, raw OD600 reference: median of DMSO wells […], cell-free background 0.041
# [15] = arabinose induction (level): Low, raw OD600 reference: median of DMSO wells 0.227, cell-free background 0.041
SMILES,growth [1],growth (E. coli TESEC Mtb Alr [2]; [5]),growth (E. coli TESEC Mtb Alr [2]; [6]),growth (E. coli TESEC Mtb Alr [2]; [7]),growth (E. coli TESEC Mtb Alr [2]; [8]),growth (E. coli TESEC Mtb Alr [2]; [9]),growth (E. coli TESEC Mtb Asd; [10]),growth (E. coli TESEC Mtb Asd; [11]),growth [3],growth (E. coli TESEC Mtb Alr [4]; [12]),growth (E. coli TESEC Mtb Alr [4]; [13]),growth (E. coli TESEC Mtb DapB; [14]),growth (E. coli TESEC Mtb DapB; [15])
COc1ccc(CCN)cc1OC [Homoveratrylamine],0.2134 ± 0.001,0.287 ± 0.0094,0.281 ± 0.011,0.182 ± 0.019,0.219 ± 0.0076,0.131 ± 0.002,0.225 ± 0.018,0.353 ± 0.087,0.563 ± 0.069,0.409 ± 0.0095,0.316 ± 0.0066,,
C=C1C[C@@H]2[C@H](CC[C@]3(C)C(=O)CC[C@@H]23)[C@@]2(C)C=CC(=O)C=C12 [Exemestane],0.113 ± 0.0025,0.1298 ± 0.0011,0.165 ± 0.0017,0.108 ± 0.0018,0.0722 ± 0.0026,0.0997 ± 0.0036,0.0993 ± 0.0088,0.147 ± 0.023,,0.379 ± 0.039,0.129 ± 0.019,,
CCNCC(O)c1cccc(O)c1 (stereo not given) [Etilefrine hydrochloride],0.247 ± 0.0026,0.3085 ± 0.0027,0.261 ± 0.012,0.188 ± 0.018,0.193 ± 0.0032,0.134 ± 0.0026,0.211 ± 0.025,0.367 ± 0.035,,0.409 ± 0.015,0.345 ± 0.023,,
CCN(CC)C(C)C(=O)c1ccccc1 (stereo not given) [Amfepramone hydrochloride],0.25 ± 0.0034,0.259 ± 0.051,0.261 ± 0.014,0.179 ± 0.027,0.187 ± 0.0038,0.141 ± 0.0089,0.256 ± 0.064,0.447 ± 0.047,,0.411 ± 0.0098,0.325 ± 0.016,0.202 ± 0.018,0.218 ± 0.021
CC(C)c1c(CN(C)C(C)Cc2ccccc2)n(C)n(-c2ccccc2)c1=O (stereo not given) [Famprofazone],0.219 ± 0.0093,0.279 ± 0.013,0.27 ± 0.014,0.154 ± 0.0078,0.131 ± 0.0042,0.154 ± 0.0085,0.425 ± 0.02,0.486 ± 0.087,0.443 ± 0.019,0.406 ± 0.0053,0.269 ± 0.0074,,
c1ccc2c(c1)Nc1ccccc1S2 [Phenothiazine],0.157 ± 0.0061,0.215 ± 0.0099,0.265 ± 0.011,0.209 ± 0.015,0.198 ± 0.013,0.201 ± 0.0046,0.377 ± 0.076,0.177 ± 0.014,0.457 ± 0.0082,0.415 ± 0.0099,0.344 ± 0.021,,
"CNCC(O)c1ccc(O)cc1 (racemic) [(+,-)-Synephrine]",0.239 ± 0.0073,0.2963 ± 0.00035,0.267 ± 0.01,0.175 ± 0.012,0.198 ± 0.012,0.141 ± 0.0004,0.222 ± 0.018,0.322 ± 0.076,,0.4195 ± 0.0029,0.325 ± 0.027,,
CCN[C@@H](C)Cc1cccc(C(F)(F)F)c1 [Dexfenfluramine hydrochloride],0.23 ± 0.013,0.315 ± 0.0066,0.261 ± 0.0059,0.232 ± 0.027,0.174 ± 0.0053,0.158 ± 0.0058,0.235 ± 0.033,0.335 ± 0.083,,0.412 ± 0.0093,0.351 ± 0.026,,
CCCC[N+]1(C)[C@@H]2CC(OC(=O)[C@H](CO)c3ccccc3)C[C@H]1[C@@H]1O[C@@H]12 (stereo not given in full) [Butylscopolammonium (n-) bromide],0.225 ± 0.0045,0.296 ± 0.012,0.2707 ± 0.0023,0.189 ± 0.01,0.185 ± 0.0011,0.132 ± 0.0029,0.372 ± 0.073,0.412 ± 0.034,,0.405 ± 0.0075,0.338 ± 0.021,,
CCC1=C[C@H]2CN3CCc4c([nH]c5ccccc45)[C@](C(=O)OC)(C2)[C@H]13 [Catharanthine],0.203 ± 0.0049,0.262 ± 0.012,0.259 ± 0.006,0.169 ± 0.013,0.101 ± 0.0015,0.144 ± 0.0052,0.2 ± 0.032,0.437 ± 0.016,,0.4199 ± 0.0038,0.3 ± 0.017,0.167 ± 0.0065,0.1738 ± 0.0015
O=P1(N(CCCl)CCCl)NCCCO1 (stereo not given) [Cyclophosphamide],0.2382 ± 0.0022,0.271 ± 0.011,0.276 ± 0.0047,0.18 ± 0.021,0.204 ± 0.022,0.137 ± 0.0039,0.341 ± 0.066,0.446 ± 0.014,0.57 ± 0.069,0.4139 ± 0.003,0.314 ± 0.012,,
CN1[C@@H]2CC[C@H]1C[C@@H](OC(=O)C(CO)c1ccccc1)C2 (stereo not given in full) [Atropine sulfate monohydrate],0.234 ± 0.0026,0.299 ± 0.0088,0.25 ± 0.0043,0.253 ± 0.012,0.182 ± 0.0059,0.149 ± 0.011,0.339 ± 0.053,0.421 ± 0.081,0.418 ± 0.017,0.41 ± 0.019,0.357 ± 0.014,,
CC(NC(C)(C)C)C(=O)c1cccc(Cl)c1 (stereo not given) [Bupropion hydrochloride],0.226 ± 0.0027,0.283 ± 0.018,0.257 ± 0.0069,0.229 ± 0.023,0.171 ± 0.0039,0.136 ± 0.0076,0.356 ± 0.055,0.41 ± 0.03,0.46 ± 0.026,0.404 ± 0.012,0.365 ± 0.0095,,
